{"source": "the supplement of paper PMC6992640", "key": {"HCI01": {"tested_on": "HCI01 (cells of a triple-negative basal-like breast cancer xenograft)", "assay": "cell viability of combination (% of vehicle); higher = less cytotoxic", "settings": "1 µM; 72 h; partner dose: 10 nM", "protocol": "(§1)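 PDX cells were treated for 72 h with each drug at 1 µM plus afatinib (10 nM; 1 µM for WHIM30). Luciferase viability is expressed as percent of vehicle.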"}, "WHIM2": {"tested_on": "WHIM2 (cells of a triple-negative basal-like breast cancer xenograft)", "assay": "cell viability of combination (% of vehicle); higher = less cytotoxic", "settings": "1 µM; 72 h; partner dose: 10 nM", "protocol": "as §1"}}, "data": [{"smiles": "COc1cc2c(Nc3ccc(Br)cc3F)ncnc2cc1OCC1CCN(C)CC1", "note": "[Vandetanib (ZD6474)] + CN(C)C/C=C/C(=O)Nc1cc2c(Nc3ccc(F)c(Cl)c3)ncnc2cc1O[C@H]1CCOC1 [Afatinib]", "values": [{"measurement": "cell viability of combination", "setting": "HCI01", "result": 47.3}, {"measurement": "cell viability of combination", "setting": "WHIM2", "result": 24.4}]}, {"smiles": "CC(Oc1cc(-c2cnn(C3CCNCC3)c2)cnc1N)c1c(Cl)ccc(F)c1Cl", "note": "[(R)-Crizotinib] + CN(C)C/C=C/C(=O)Nc1cc2c(Nc3ccc(F)c(Cl)c3)ncnc2cc1O[C@H]1CCOC1 [Afatinib]", "values": [{"measurement": "cell viability of combination", "setting": "HCI01", "result": 66}, {"measurement": "cell viability of combination", "setting": "WHIM2", "result": 44.4}]}, {"smiles": "COc1ccc(CN2CCN(C(c3ccc(F)cc3)c3ccc(F)cc3)CC2)c(OC)c1OC.Cl.Cl", "note": "[Lomerizine HCl] + CN(C)C/C=C/C(=O)Nc1cc2c(Nc3ccc(F)c(Cl)c3)ncnc2cc1O[C@H]1CCOC1 [Afatinib]", "values": [{"measurement": "cell viability of combination", "setting": "HCI01", "result": 57.7}, {"measurement": "cell viability of combination", "setting": "WHIM2", "result": 50.9}]}, {"smiles": "CCCSc1nc(NC2CC2c2ccc(F)c(F)c2)c2nnn(C3CC(OCCO)C(O)C3O)c2n1", "note": "(centres undefined) [Ticagrelor] + CN(C)C/C=C/C(=O)Nc1cc2c(Nc3ccc(F)c(Cl)c3)ncnc2cc1O[C@H]1CCOC1 [Afatinib]", "values": [{"measurement": "cell viability of combination", "setting": "HCI01", "result": 57.8}, {"measurement": "cell viability of combination", "setting": "WHIM2", "result": 43}]}, {"smiles": "CN1CCC(COc2cnc(-c3cccc(Cn4nc(-c5cccc(C#N)c5)ccc4=O)c3)nc2)CC1", "note": "+ CN(C)C/C=C/C(=O)Nc1cc2c(Nc3ccc(F)c(Cl)c3)ncnc2cc1O[C@H]1CCOC1 [Afatinib]", "values": [{"measurement": "cell viability of combination", "setting": "HCI01", "result": 39.9}, {"measurement": "cell viability of combination", "setting": "WHIM2", "result": 51}]}, {"smiles": "CC1(C)Cc2c(-c3ccccc3)c(-c3ccc(Cl)cc3)c(CC(=O)O)n2C1", "note": "[Licofelone] + CN(C)C/C=C/C(=O)Nc1cc2c(Nc3ccc(F)c(Cl)c3)ncnc2cc1O[C@H]1CCOC1 [Afatinib]", "values": [{"measurement": "cell viability of combination", "setting": "HCI01", "result": 66.1}, {"measurement": "cell viability of combination", "setting": "WHIM2", "result": 46.8}]}, {"smiles": "Clc1ccc(C(Cn2ccnc2)OCc2c(Cl)cccc2Cl)c(Cl)c1.O=[N+]([O-])O", "note": "(centres undefined) [Isoconazole nitrate] + CN(C)C/C=C/C(=O)Nc1cc2c(Nc3ccc(F)c(Cl)c3)ncnc2cc1O[C@H]1CCOC1 [Afatinib]", "values": [{"measurement": "cell viability of combination", "setting": "HCI01", "result": 63.8}, {"measurement": "cell viability of combination", "setting": "WHIM2", "result": 52.1}]}, {"smiles": "CCC(NC(=O)C(C)NC)C(=O)N1CC(O)CC1Cc1c(-c2[nH]c3cc(F)ccc3c2CC2CC(O)CN2C(=O)C(CC)NC(=O)C(C)NC)[nH]c2cc(F)ccc12", "note": "(centres undefined) + CN(C)C/C=C/C(=O)Nc1cc2c(Nc3ccc(F)c(Cl)c3)ncnc2cc1O[C@H]1CCOC1 [Afatinib]", "values": [{"measurement": "cell viability of combination", "setting": "HCI01", "result": 42.3}, {"measurement": "cell viability of combination", "setting": "WHIM2", "result": 19.1}]}, {"smiles": "Cl.Fc1ccc(C2CCNCC2COc2ccc3c(c2)OCO3)cc1", "note": "(centres undefined) [Paroxetine HCl] + CN(C)C/C=C/C(=O)Nc1cc2c(Nc3ccc(F)c(Cl)c3)ncnc2cc1O[C@H]1CCOC1 [Afatinib]", "values": [{"measurement": "cell viability of combination", "setting": "HCI01", "result": 52.3}, {"measurement": "cell viability of combination", "setting": "WHIM2", "result": 49.6}]}, {"smiles": "CCOc1cc2ncc(C#N)c(Nc3ccc(OCc4ccccn4)c(Cl)c3)c2cc1NC(=O)C=CCN(C)C", "note": "[Neratinib (HKI-272)] + CN(C)C/C=C/C(=O)Nc1cc2c(Nc3ccc(F)c(Cl)c3)ncnc2cc1O[C@H]1CCOC1 [Afatinib]", "values": [{"measurement": "cell viability of combination", "setting": "HCI01", "result": 60.9}, {"measurement": "cell viability of combination", "setting": "WHIM2", "result": 25.5}]}, {"smiles": "CO[C@H]1/C=C/O[C@@]2(C)Oc3c(C)c(O)c4c(O)c(c(/C=N/N5CCN(C6CCCC6)CC5)c(O)c4c3C2=O)NC(=O)/C(C)=C\\C=C\\[C@H](C)[C@H](O)[C@@H](C)[C@@H](O)[C@@H](C)[C@H](OC(C)=O)[C@@H]1C", "note": "[Rifapentine] + CN(C)C/C=C/C(=O)Nc1cc2c(Nc3ccc(F)c(Cl)c3)ncnc2cc1O[C@H]1CCOC1 [Afatinib]", "values": [{"measurement": "cell viability of combination", "setting": "HCI01", "result": 56.2}, {"measurement": "cell viability of combination", "setting": "WHIM2", "result": 46.2}]}, {"smiles": "COC(=O)C12CCC(C)(C)CC1C1C(=O)C=C3C4(C)C=C(C#N)C(=O)C(C)(C)C4CCC3(C)C1(C)CC2", "note": "(centres undefined) [Bardoxolone methyl] + CN(C)C/C=C/C(=O)Nc1cc2c(Nc3ccc(F)c(Cl)c3)ncnc2cc1O[C@H]1CCOC1 [Afatinib]", "values": [{"measurement": "cell viability of combination", "setting": "HCI01", "result": 53.5}, {"measurement": "cell viability of combination", "setting": "WHIM2", "result": 30.4}]}, {"smiles": "CCCCCCCCCCCCCCCCOP(=O)([O-])OCC[N+](C)(C)C", "note": "[Miltefosine] + CN(C)C/C=C/C(=O)Nc1cc2c(Nc3ccc(F)c(Cl)c3)ncnc2cc1O[C@H]1CCOC1 [Afatinib]", "values": [{"measurement": "cell viability of combination", "setting": "HCI01", "result": 56.7}, {"measurement": "cell viability of combination", "setting": "WHIM2", "result": 49.3}]}, {"smiles": "CC[C@@]1(O)C(=O)OCc2c1cc1n(c2=O)Cc2cc3c(CN(C)C)c(O)ccc3nc2-1", "note": "[Topotecan] + CN(C)C/C=C/C(=O)Nc1cc2c(Nc3ccc(F)c(Cl)c3)ncnc2cc1O[C@H]1CCOC1 [Afatinib]", "values": [{"measurement": "cell viability of combination", "setting": "HCI01", "result": 40.1}, {"measurement": "cell viability of combination", "setting": "WHIM2", "result": 31.4}]}, {"smiles": "CCOC(=O)C1=C(COCCN)NC(C)=C(C(=O)OC)C1c1ccccc1Cl.O=S(=O)(O)c1ccccc1", "note": "(centres undefined) [Amlodipine Besylate] + CN(C)C/C=C/C(=O)Nc1cc2c(Nc3ccc(F)c(Cl)c3)ncnc2cc1O[C@H]1CCOC1 [Afatinib]", "values": [{"measurement": "cell viability of combination", "setting": "HCI01", "result": 59.5}, {"measurement": "cell viability of combination", "setting": "WHIM2", "result": 51.7}]}, {"smiles": "COc1ccc2cc1Oc1ccc(cc1)CC1c3c(cc4c(c3Oc3cc5c(cc3OC)CCN(C)C5C2)OCO4)CCN1C", "note": "(centres undefined) [Cepharanthine] + CN(C)C/C=C/C(=O)Nc1cc2c(Nc3ccc(F)c(Cl)c3)ncnc2cc1O[C@H]1CCOC1 [Afatinib]", "values": [{"measurement": "cell viability of combination", "setting": "HCI01", "result": 48.5}, {"measurement": "cell viability of combination", "setting": "WHIM2", "result": 38.1}]}, {"smiles": "CN(C(=O)CN(CCO)CC(=O)N(C)C(C)(C)Cc1ccccc1)C(C)(C)Cc1ccccc1", "note": "[Oxethazaine] + CN(C)C/C=C/C(=O)Nc1cc2c(Nc3ccc(F)c(Cl)c3)ncnc2cc1O[C@H]1CCOC1 [Afatinib]", "values": [{"measurement": "cell viability of combination", "setting": "HCI01", "result": 49.1}, {"measurement": "cell viability of combination", "setting": "WHIM2", "result": 41.4}]}, {"smiles": "CCC(=C(c1ccccc1)c1ccc(OCCN(C)C)cc1)c1ccccc1.O=C(O)CC(O)(CC(=O)O)C(=O)O", "note": "[Tamoxifen Citrate] + CN(C)C/C=C/C(=O)Nc1cc2c(Nc3ccc(F)c(Cl)c3)ncnc2cc1O[C@H]1CCOC1 [Afatinib]", "values": [{"measurement": "cell viability of combination", "setting": "HCI01", "result": 65}, {"measurement": "cell viability of combination", "setting": "WHIM2", "result": 51}]}, {"smiles": "CS(=O)(=O)CCNCc1ccc(-c2ccc3ncnc(Nc4ccc(OCc5cccc(F)c5)c(Cl)c4)c3c2)o1.Cc1ccc(S(=O)(=O)O)cc1.Cc1ccc(S(=O)(=O)O)cc1", "note": "[Lapatinib Ditosylate] + CN(C)C/C=C/C(=O)Nc1cc2c(Nc3ccc(F)c(Cl)c3)ncnc2cc1O[C@H]1CCOC1 [Afatinib]", "values": [{"measurement": "cell viability of combination", "setting": "HCI01", "result": 41.6}, {"measurement": "cell viability of combination", "setting": "WHIM2", "result": 36.7}]}, {"smiles": "CC(C)C(=O)OCC(=O)[C@@]12O[C@H](C3CCCCC3)O[C@@H]1C[C@H]1[C@@H]3CCC4=CC(=O)C=C[C@]4(C)[C@H]3[C@@H](O)C[C@@]12C", "note": "[Ciclesonide] + CN(C)C/C=C/C(=O)Nc1cc2c(Nc3ccc(F)c(Cl)c3)ncnc2cc1O[C@H]1CCOC1 [Afatinib]", "values": [{"measurement": "cell viability of combination", "setting": "HCI01", "result": 67.5}, {"measurement": "cell viability of combination", "setting": "WHIM2", "result": 41.3}]}, {"smiles": "Cl.Cl.Fc1ccc(C(c2ccc(F)cc2)N2CCN(CC=Cc3ccccc3)CC2)cc1", "note": "[Flunarizine 2HCl] + CN(C)C/C=C/C(=O)Nc1cc2c(Nc3ccc(F)c(Cl)c3)ncnc2cc1O[C@H]1CCOC1 [Afatinib]", "values": [{"measurement": "cell viability of combination", "setting": "HCI01", "result": 63.3}, {"measurement": "cell viability of combination", "setting": "WHIM2", "result": 50.6}]}, {"smiles": "CCCCc1oc2ccc(NS(C)(=O)=O)cc2c1C(=O)c1ccc(OCCCN(CCCC)CCCC)cc1", "note": "[Dronedarone] + CN(C)C/C=C/C(=O)Nc1cc2c(Nc3ccc(F)c(Cl)c3)ncnc2cc1O[C@H]1CCOC1 [Afatinib]", "values": [{"measurement": "cell viability of combination", "setting": "HCI01", "result": 48.1}, {"measurement": "cell viability of combination", "setting": "WHIM2", "result": 44.1}]}, {"smiles": "Cl.Cl.O=C1c2c(O)ccc(O)c2C(=O)c2c(NCCNCCO)ccc(NCCNCCO)c21", "note": "[Mitoxantrone HCl] + CN(C)C/C=C/C(=O)Nc1cc2c(Nc3ccc(F)c(Cl)c3)ncnc2cc1O[C@H]1CCOC1 [Afatinib]", "values": [{"measurement": "cell viability of combination", "setting": "HCI01", "result": 61.6}, {"measurement": "cell viability of combination", "setting": "WHIM2", "result": 13.5}]}, {"smiles": "COc1cccc2c1C(=O)c1c(O)c3c(c(O)c1C2=O)C[C@@](O)(C(C)=O)C[C@@H]3O[C@H]1C[C@H](N)[C@H](O)[C@H](C)O1.Cl", "note": "[Daunorubicin HCl] + CN(C)C/C=C/C(=O)Nc1cc2c(Nc3ccc(F)c(Cl)c3)ncnc2cc1O[C@H]1CCOC1 [Afatinib]", "values": [{"measurement": "cell viability of combination", "setting": "HCI01", "result": 70.7}, {"measurement": "cell viability of combination", "setting": "WHIM2", "result": 9.65}]}, {"smiles": "Cc1c(-c2ccc(O)cc2)n(Cc2ccc(OCCN3CCCCCC3)cc2)c2ccc(O)cc12.Cl", "note": "[Bazedoxifene HCl] + CN(C)C/C=C/C(=O)Nc1cc2c(Nc3ccc(F)c(Cl)c3)ncnc2cc1O[C@H]1CCOC1 [Afatinib]", "values": [{"measurement": "cell viability of combination", "setting": "HCI01", "result": 64.6}, {"measurement": "cell viability of combination", "setting": "WHIM2", "result": 49.7}]}, {"smiles": "COc1cc2nccc(Oc3ccc(NC(=O)Nc4cc(C)on4)c(Cl)c3)c2cc1OC", "note": "[Tivozanib (AV-951)] + CN(C)C/C=C/C(=O)Nc1cc2c(Nc3ccc(F)c(Cl)c3)ncnc2cc1O[C@H]1CCOC1 [Afatinib]", "values": [{"measurement": "cell viability of combination", "setting": "HCI01", "result": 43.9}, {"measurement": "cell viability of combination", "setting": "WHIM2", "result": 39.8}]}, {"smiles": "C=C1C(=CC=C2CCCC3(C)C2CCC3C(C)CCCC(C)(C)O)CC(O)CC1O", "note": "(centres undefined) [Calcitriol] + CN(C)C/C=C/C(=O)Nc1cc2c(Nc3ccc(F)c(Cl)c3)ncnc2cc1O[C@H]1CCOC1 [Afatinib]", "values": [{"measurement": "cell viability of combination", "setting": "HCI01", "result": 42.1}, {"measurement": "cell viability of combination", "setting": "WHIM2", "result": 31.2}]}]}
